Measured values reported in PubChem BioAssay AID2314 (National Center for Advancing Translational Sciences (NCATS), 2010).
The whole screen tested about 300,000 compounds, of which about 37,000 (12%) were called active. The sample as a whole holds a higher share of actives than the screen did. Values without a mark were called inactive. No stated cut-off is given here; in the data, active means max response mostly above about 13% (no sharp cut-off); inactive means mostly below about 14%.

assay: Cycloheximide Counterscreen for Small Molecule Inhibitors of Shiga Toxin; settings: cell reporter, cycloheximide protein synthesis inhibition counterscreen; active compounds read high; further: read at 38.3 µM for the half of the compounds with a filed dose; 0% is about no effect

SMILES	max response
Nc1nonc1-n1nnc(C(=O)N/N=C/c2ccc(Cl)cc2)c1-c1ccc2c(c1)OCO2	-1.92%
CN(c1ccc(C(=O)N2CCc3ccccc3C2)cc1)S(C)(=O)=O	18.8%
CCc1nc(N2CCN(C(C)=O)CC2)c2c3c(sc2n1)CCCC3	1.8%
CCOc1ccc(C(=O)NC(=S)Nc2ccc(NC(=O)C(C)C)cc2)cc1[N+](=O)[O-]	-1.26%
Cc1ccc(F)c(NC(=O)CCOc2ccccc2C)c1	6.62%
CS(=O)(=O)N(CC(=O)Nc1ccc(F)cc1F)c1cccc([N+](=O)[O-])c1	1.91%
CC(C)CC(=O)NC(=S)Nc1cc(C(=O)O)ccc1Cl	-4.75%
COc1ccc(-c2nn(-c3ccccc3)cc2C(=O)Nc2nc(CC(C)=O)ns2)cc1	9.17%
Cc1ccoc1C(=O)Nc1cccc(Oc2ccccc2)c1	62.1% (active)
Cc1ccccc1NC(=O)CSc1nc2ccc(Nc3nc(N4CCOCC4)nc(N4CCOCC4)n3)cc2s1	-3.62%
Cc1cc(Cl)c(S(=O)(=O)NCC2CCCO2)cc1OCC(N)=O (stereo not drawn)	-0.524%
O=C1CCN(CCCc2ccccc2)CCN1CCO	-4.59%
O=C(CNC(=O)C(c1ccccc1)c1ccccc1)N/N=C\c1ccc2c(c1)OCO2	35.9% (active)
COc1ccc(S(=O)(=O)NCC(=O)NCc2cc(=O)n(C)c(=O)n2C)cc1F	-6.78%
O=C(CN1C(=O)/C(=C/c2ccccc2F)Sc2ccccc21)NCc1cccnc1	8.85%
CN(C)Cc1c(O)ccc2c(=O)c(-c3ccccc3Cl)coc12	1.67%
CN1CCN(Cc2c(C(=O)N3CCc4ccccc4C3)nc3ccc(Cl)cn23)CC1	-1.69%
COc1ccc(C2=Nn3c(nnc3-c3ccccc3O)SC2)cc1	38.9% (active)
COc1cc(CC(=O)NCc2cccs2)cc(OC)c1OC	0.388%
O=C1CCN(CCc2ccccc2)CCN1CCOc1ccccc1	10.9% (active)
Nc1nonc1-n1nnc(C(=O)N/N=C/c2cc(Br)ccc2O)c1CSC1=NCCS1	-2.34%
CC(C)S(=O)(=O)c1csc(NC(=O)Nc2ccc(Cl)cc2)c1Cl	17.4% (active)
CCc1cccc(CC)c1NC(=S)NCc1ccc2[nH]c(C)cc2c1	-2.68%
Cc1nc(C)c(C(=O)Nc2cccc(C)c2C)o1	-2.15%

SMILES	max response
Cc1ccc2c(c1)N(CC(=O)N1CCCC(C)C1)C(=O)CO2 (stereo not drawn)	-3.96%
N=c1oc2ccccc2cc1C(=O)N/N=C/c1ccccc1	46.7% (active)
COCCCNC(=O)CNC(=O)c1nn(-c2ccc(OC)cc2)c(=O)c2ccccc12	-1.37%
CN(C)CCCNC(=S)N1CCN(c2nc(-c3ccccc3)cs2)CC1	-1.66%
Cc1nc2ccc(S(=O)(=O)NC(C(=O)N3CCCCCC3)C(C)C)cc2s1 (stereo not drawn)	-2.97%
CCC(C)NC(=O)C1c2ccccc2C(=O)N1Cc1ccccc1 (stereo not drawn)	7.68%
CC(=O)Nc1ccc(N2C(=O)C3C4C=CC(CC4)C3C2=O)cc1 (stereo not drawn)	3.43%
CC(C)CNC(=S)NC(=O)c1ccc(Cl)cc1	34.2% (active)
Cc1ccc(OCCOc2cccc(/C=N/NC(N)=O)c2)cc1	15.2% (active)
Cc1nnc(N(Cc2ccco2)C(=O)c2ccno2)s1	-2.88%
COc1ccc(C(CNC(=O)COc2ccc([N+](=O)[O-])cc2)N2CCCCC2)cc1 (stereo not drawn)	-2.15%
CC(C)(C)OC(=O)NC(Cc1ccccc1)C(=O)NC(CSC1CCCCO1)C(=O)NN (stereo not drawn)	-1.92%
O=C(NCc1ccccn1)C1CCN(S(=O)(=O)c2ccc(Br)cc2)CC1	5.38%
CCCc1ccc(-c2csc(NC(=O)Cc3cccs3)n2)cc1	22.9% (active)
CCOc1ccc(OCC)c(NC(=O)CCS(=O)(=O)c2ccc(C)cc2)c1	-3.4%
S=c1[nH]nc(CSCc2ccc(Cl)cc2Cl)n1-c1ccccc1	-1.69%
Cc1ccc(NC(=O)OCc2cncs2)cc1	28.5% (active)
Cc1ccc(CNC(=O)CN2CCN(Cc3ccc(Cl)cc3)C2=O)cc1	-4.69%
COC(=O)c1cc(OCC(=O)NC2CCCc3ccccc32)cc(C(=O)OC)c1 (stereo not drawn)	1.41%
CCOc1cc(/C=C/c2nc3ccccc3c(=O)[nH]2)cc(Br)c1OC	2.32%
CC(C)COP(=O)(c1ccc(N(C)C)cc1)C(Nc1ccccc1)c1cccnc1 (stereo not drawn)	-7.16%
CCN(CC)c1ccc(/C=N/NC(=O)c2cnccn2)c(O)c1	28.1% (active)
COc1ccc(-c2nc(SCC(=O)N3CCCC3)n[nH]2)cc1	-1.17%
CCCCNC(=O)CSc1nc2ccc(NC(=O)CSc3nnc(N)s3)cc2s1	2.41%

SMILES	max response
CCn1c(SCC(=O)NC2=NCCS2)nnc1C(C)NC(=O)c1ccccc1F (stereo not drawn)	-2.33%
COc1ccc(CNC(=O)C2CCN(C(=O)c3ccccc3)CC2)cc1	1.61%
COC(=O)c1sc(NC(=O)c2csc3c2CCCC3)nc1C	52.4% (active)
Nc1ccc(S(=O)(=O)Nc2nccc(/C=C/c3ccc(Br)s3)n2)cc1	0.595%
O=C(COc1ccc(Cl)cc1)Nc1ccc2c(c1)OCO2	15.8% (active)
Cc1ccccc1CN(c1ccc(C(=O)NCC2CCCO2)cc1)S(C)(=O)=O (stereo not drawn)	-5.23%
O=C(Nc1ccc(S(=O)(=O)Nc2ccccn2)cc1)c1ccccc1	-3.7%
CCN(CC)C(=O)Oc1ccc(Br)cc1C(=O)Nc1ccc(F)c(Cl)c1	11%
COc1ccc(S(=O)(=O)Nc2ccccc2C(=O)N2CCCC2)cc1C	-0.906%
Cc1cc(/C=C2/C(=N)N3C(=NC2=O)SN=C3S(C)(=O)=O)c(C)n1-c1ccccc1	28.8% (active)
NC(=O)c1ccc(N2CCOCC2)nc1	3.99%
COc1ccc(-c2[nH]nc(-c3ccccc3)c2-c2nc3ccccc3[nH]2)cc1	-1.76%
CSc1ncccc1C(=O)NC1CCCCCC1	19.5%
COc1ccc(NC(=S)SC)cc1OC	-3.14%
CCC(=O)Nc1ccc(C(=O)NNC(=O)c2ccc(Cl)cc2)cc1	-0.754%
CNS(=O)(=O)c1cccc(C(=O)NCC2CCCCC2)c1	-3.55%
O=Cc1c(Nc2ccccc2Cl)nc2ccccn2c1=O	-2.35%
O=C(Cc1ccccc1)Nc1ccc(NC(=O)c2cccnc2)cc1	-2.68%
Cc1ccccc1N1CC(C(=O)Nc2nnc(SCCC3OCCO3)s2)CC1=O (stereo not drawn)	0.819%
COc1ccc2c3c(c(=O)oc2c1OCC(=O)C(C)(C)C)CCCC3	35% (active)
CCc1nc(Nc2ccc(NC(C)=O)cc2)c2oc3ccccc3c2n1	-3.08%
O=C(/C=C/NNC(=O)c1cccc(Br)c1)c1ccccc1	22.3%
Cc1[nH][nH]c(=O)c1C(c1ccc2c(c1)OCO2)c1c(C)[nH][nH]c1=O	-0.172%
O=C1C(=O)N(c2ccccc2)c2ccccc21	-2.88%

SMILES	max response
CC(=O)Nc1ccc(N2CCOCC2)c(C(=O)Nc2cccc(C)c2)c1	-4.06%
CCN(CC)c1ccc2oc(=O)c(C)nc2c1	16.6% (active)
CC(C)COC(=O)c1ccc(NC(=O)C2C3C=CC(C3)C2C(=O)O)cc1 (stereo not drawn)	29% (active)
CCOc1cccc(-c2nn3c(-c4ccccn4)nnc3s2)c1	22.6% (active)
CC(=O)C(C)n1cnc2scc(-c3ccc(C)cc3)c2c1=O (stereo not drawn)	1.16%
Cc1ccccc1CN1C(=O)c2ccccc2Sc2ccc(C(=O)NCCCN3CCOCC3)cc21	-3.67%
CCOc1ccccc1Nc1ccc2nonc2c1[N+](=O)[O-]	-3.05%
CC(C)OCCCNC(=O)CNC(=O)c1cccs1	-3.03%
CN1CCN(C(=O)/C(=C\c2cccs2)NC(=O)c2cccs2)CC1	8.48%
COc1ccc(C(=O)Nc2cccnc2)cc1C(=O)Nc1cccnc1	-0.996%
Cc1ccc(S(=O)(=O)N(Cc2ccccc2)c2ccccn2)cc1[N+](=O)[O-]	2.38%
CN(C(=O)CC1C(=O)NCCN1Cc1ccc(F)cc1Cl)C1CCCCC1 (stereo not drawn)	-2.54%
COc1cc(OC)c(NS(=O)(=O)c2cn(C)cn2)cc1Cl	-0.545%
CCC(=O)NCCc1nc2ccccc2n1CC	-2.66%
CCCCOC(=O)CCCc1ccc([N+](=O)[O-])cc1[N+](=O)[O-]	-1.18%
Cn1nnc(NC(=S)NC(=O)c2ccccc2)n1	10.8%
CCOc1ccccc1Nc1nnc(SCc2ccc(C(=O)OC)o2)s1	-4.31%
COc1ccccc1-n1c(SCC(=O)Nc2cccc(C(=O)O)c2)nnc1-c1ccccc1O	0.473%
O=C(Nc1ccccc1C(=O)O)c1ccc(N2C(=O)C3CC=CCC3C2=O)cc1 (stereo not drawn)	-5.5%
O=C(Cc1ccccc1)N/N=C/c1ccc(Cl)cc1Cl	12%
CN(C)c1ccc(S(=O)(=O)NCC(=O)NCC2CCCCC2)cc1[N+](=O)[O-]	-5.92%
